Screens (PubChem BioAssay)
Autophagy HCS: autophagy modulation, high-content screen; actives 0.98% (n = 190,000); calls only at 10 µM (by protocol); MEF GFP-LC3 puncta imaging; test concentration mostly 10 µM; AID 463193;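 active means percentage of spot-positive cells more than 3 SD above its plate mean, without a fluorescence outlier flag or 80% toxicity; inconclusive means no clear call, values can overlap the other calls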;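 further: spot-positive cell cutoff set from DMSO-treated cells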
Efa HMGR inh: inhibitors of class II HMG-CoA reductase from Enterococcus faecalis; actives 0.41% (n = 190,000); purified E. faecalis HMGR, NADPH absorbance 340 nm kinetic; AID 1066; inhibition, % at 10 µM;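 active means inhibition above a set limit, the median over all tested compounds plus 3 SD, cut at about 9.5% in these data; inconclusive means no clear call, values can overlap the other calls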;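 further: enzyme runs in reverse so mevalonate oxidation gives rising NADPH absorbance; 0% = complete reaction with DMSO and 100% = background rate lacking mevalonate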
Ins promoter up: MIN6 insulin promoter up-regulation; MIN6 insulin promoter-GFP reporter, high-content imaging; hits give high values; z-score at 5 µM; actives 0.3% (n = 190,000); AID 1625;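 active means z-score above 3 at 5 µM with at least 500 cells counted in the well; inconclusive means wells under 500 cells, flagged as cytotoxic or low count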
Insulin prom inh: TRM-6 insulin promoter activity inhibition | TRM-6 cells (human fetal islet line), insulin promoter-eGFP reporter, imaging; reporter expression induced with tamoxifen | actives 0.9% (n = 130,000) | inhibition, % at 2 µM;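 active means inhibition above the mean plus 3 SD, with well images judged a real hit on visual review, cut at about 60% in these data, passing the limit was not always enough; inconclusive means inhibition over the cutoff but images rejected on review; inactive means inhibition not above the cutoff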
* marks the source's active call; other numbers are inactive results; i = inactive; ? = inconclusive; · = not tested or not shown; + = active, no number. This is a sample that favours compounds with a hit; in the whole collection about 1.9% have one here.

SMILES | Autophagy HCS | Efa HMGR inh | Ins promoter up | Insulin prom inh
CC(C)(C)[C@H]1C=C(C(=O)N2CCN(Cc3ccc4c(c3)OCO4)CC2)O[C@@H](OCc2ccc(CO)cc2)C1 | i | 19* | -0.74 | ·
C(=C\c1ccco1)/C1=NN(c2ccccc2)C(c2ccco2)C1 (configuration not stated) | i | 3 | 0.09 | -115
O=C(O)c1nn(CC(=O)N(C2CCCCC2)C2CCCCC2)c(=O)c2ccccc12 | i | 0 | 0.93 | ·
CCCOc1ccc(-c2nn(-c3ccccc3)cc2/C=C2\SC(=S)N(C3CCS(=O)(=O)C3)C2=O)cc1 (configuration not stated) | i | -3 | 4.8* | 24
Cc1ccc(/C=N/NC(=O)CC(=O)NCc2cccnc2)cc1 | i | -1 | 2.5 | -25
Cn1c(/C(C#N)=C/c2ccc(-c3ccc(S(N)(=O)=O)cc3)o2)nc2ccccc21 | + | -1 | · | 4
Cc1nnc(-c2cnn(C)c2N)n1Cc1cccc(Cl)c1 | i | -2 | 0.62 | 89*
O=C(NCc1ccccc1)c1onc(CSc2ccccc2)c1C(=O)NCC1CC1 | · | · | -2.1 | ·
CCN(C(=O)CSc1nnc(-c2cccs2)n1CC)C1CCS(=O)(=O)C1 (configuration not stated) | · | · | -0.24 | ·
Cc1c(NC(=S)Nc2cccc(Cl)c2)c(=O)n(-c2ccccc2)n1C | i | -1 | 0.38 | -51
CC1CCCC(C)N1/N=C/c1ccccc1C(=O)O (configuration not stated) | i | -5 | 2 | 72*
COc1ccc(C(=O)N2CCN(C(C)=O)CC2)cc1S(=O)(=O)N1CCOCC1 | i | -6 | -0.67 | 45
CCN(CC)c1ccc(-c2n[nH]c(=S)n2-c2ccccc2C)cc1 | i | 14* | 1.1 | ·
COC(=O)c1ccc(-n2c(C)nc(=O)c(-c3ccccc3)c2C)cc1 | i | 4 | 0.66 | 72*
N/C(=N\c1nc(CSc2ccc(Cl)cc2)cc(=O)[nH]1)Nc1cccc2ccccc12 | + | -4 | · | 10
N#C/C(=C/c1ccc(Sc2nc3ccccc3[nH]2)o1)c1cccc(F)c1 | i | 0 | 2.1 | 72*
FC(F)(F)c1cccc(NC(=S)N(CCCN2CCCC2)Cc2cccn2Cc2ccc(Cl)cc2)c1 | + | -3 | -2 | -147
COc1cccc(N=c2oc3ccccc3cc2-c2nc3ccccc3[nH]2)c1 | i | -2 | 0.02 | 83*
CCNC(=S)N=Nc1c(O)[nH]c2ccc(C(C)C)cc12 | i | -2 | -1.6 | 64*
N#Cc1c(-c2ccccc2F)cc(C2CC2)nc1SCC(=O)c1cccs1 | + | 8 | 1.3 | ·
O=C(CSCc1ccco1)Nc1cc(C(F)(F)F)ccc1N1CCOCC1 | + | -4 | 0.54 | -55
CCC(NC(=O)Nc1nnc(C(F)(F)F)s1)(C(F)(F)F)C(F)(F)F | + | -6 | -0.4 | ·
C/C(=N/NC(=O)c1cc(O)c(O)c(O)c1)c1ccc([N+](=O)[O-])cc1 | i | 21* | -1 | 9
N#C/C(=C\c1ccc(-c2ccc(S(=O)(=O)N3CCOCC3)cc2)o1)C(=O)NC1CC1 | i | -4 | 0.12 | 62*
O=C1C2ON(c3ccccc3)C(c3ccncc3)C2C(=O)N1c1ccccc1 (configuration not stated) | i | -8 | -0.29 | 73*
SMILES | Autophagy HCS | Efa HMGR inh | Ins promoter up | Insulin prom inh
O=C(N/C(=C\c1cccs1)C(=O)N1CCOCC1)c1cccs1 | i | -2 | 0.42 | 78*
O=C(COC(=O)c1ccc2c(c1)C(=O)N(Cc1ccncc1)C2=O)Nc1cccc2ccccc12 | i | -2 | 0.35 | ·
CCN1CCN(c2cc(C)c3cc(NC(=O)c4ccncc4)ccc3n2)CC1 | i | -11 | -1.9 | ·
CCc1c(C(=O)NC2CCCCC2)[nH]c(C)c1C(C)=O | i | -2 | 3.9* | ·
CCOc1ccccc1N/C=C(\C#N)c1nc2ccccc2n1C | i | 2 | 0.93 | 72*
Cc1ccc(S(=O)(=O)NCCC(=O)NC2CCCC2)cc1 | + | 2 | 0.18 | ·
Cc1cccc(OCC(=O)N/N=C/c2cc([N+](=O)[O-])ccc2N2CCOCC2)c1 | i | -8 | 1.2 | 0
Cc1ccc(CN2C(=O)CNC2=S)cc1 | i | 0 | -0.06 | ·
CN(C)S(=O)(=O)c1ccc(C(=O)NCC(=O)N/N=C/c2ccccc2Cl)cc1 | i | 3 | 0.43 | 29
COc1ccc(OC)c(Nc2nc3nonc3nc2N2CCCCC2)c1 | + | 0 | 0.65 | ·
CCCN(CCC)CCCNC(=S)Nc1ccc2nc(N3CCN(C)CC3)cc(C)c2c1 | + | 4 | -0.34 | ·
CC(C)C(=O)Nc1ccc(C(=O)NNC(=S)NC(=O)c2ccco2)cc1 | · | · | 1.2 | ·
Nc1n[nH]c(N)c1N=Nc1ccc2c(c1)OCO2 | i | -3 | -0.55 | ·
COc1cc(OC)c(OC)cc1CN1CCCC(C(=O)c2sccc2C)C1 (configuration not stated) | · | · | -0.19 | ·
CCOc1cccc2sc(NN)nc12 | i | -6 | -0.13 | -3
CCOC(=O)c1nnn(-c2nonc2N)c1-c1cccs1 | i | 2 | 0.58 | -10
O=c1cc(CSc2ccc([N+](=O)[O-])cc2)nc2sccn12 | i | 15* | -0.01 | 9
O=[N+]([O-])c1cccc(/C=C/c2nc(C=Nc3ccc4ccccc4c3)c(O)o2)c1 | + | -2 | · | 18
CC(=O)c1cc(C#N)c(SCC(=O)OC(C)(C)C)nc1C | i | -2 | 1.7 | ·
CCC(=O)n1nc(-c2ccc(OC)cc2)nc1SC | i | -2 | · | 89*
COc1cc(C)nc(N2CCCC(C(=O)Nc3cccc(Cl)c3C)C2)n1 (configuration not stated) | i | -1 | 3.9* | ·
c1ccc(CSc2ccc(-c3cccs3)nn2)cc1 | i | -2 | -0.23 | 42
CCN1CCN(c2cc(C)c3cc(NC(=O)c4ccc(Br)o4)ccc3n2)CC1 | + | -4 | -0.79 | 0
O=C(NCc1ccco1)c1cc2ccc(O)cc2oc1=O | i | -3 | 0.13 | 92*
CCOc1ccc(NC(=S)N(CC)Cc2ccccc2)cc1 | i | -3 | -0.14 | ·
SMILES | Autophagy HCS | Efa HMGR inh | Ins promoter up | Insulin prom inh
COc1c(F)c(F)c(C(=O)O)c(Nc2cccc(C)c2)c1F | i | -5 | 0.3 | 8
COc1cccc(-c2cc(C(F)(F)F)c(C#N)c(=O)[nH]2)c1 | + | -6 | 0.61 | ·
COc1ccc(CC(=O)NCc2n[nH]c(=S)n2-c2cccc(C)c2)cc1 | i | -4 | 0.39 | 71*
COc1ccc(-c2ccc(/C=N/NC(=O)c3cccnc3)o2)c([N+](=O)[O-])c1 | + | -6 | 2.3 | -116
O=C(Nc1cc(C(F)(F)F)cc(C(F)(F)F)c1)c1ccc(Cn2cc(C(F)(F)F)ccc2=O)cc1 | i | -3 | · | 4
CC(=O)Nc1ccccc1C(=O)C(=O)Nc1cccc(Br)c1 | i | -9 | 0.35 | ·
CCNC(=S)N1CCN(CC)CC1 | i | 1 | 0.36 | ·
CC(=O)c1cc(C#N)c(SCC(=O)OC(C)C)nc1C | i | -3 | 0.15 | 93*
COc1ccc(NC(=O)CCC2CCCC2)cc1OC | i | -4 | 0.34 | -7
